PubChem BioAssay AID1159580 (chemical genetic matrix, 2015)
Out of some 5,500 compounds screened, about 2,000 (36%) were called active. Inconclusive results (about 18%) are left out. Cut-off read from the data, not from the text of the source: active = normalized growth mostly below about 0.91 (no sharp cut-off); inconclusive = no clear call, values can overlap the other calls; inactive = mostly above about 0.92. The list shows a part of the results.

Experiment: chemical genetic growth profiling, strain panel (AID 1159580);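 note: tested at 20 µM; growth read once vehicle control cultures reached saturation at 30 °C; 1 = growth at the plate median or of vehicle wells; lower values mean less growth of the strain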
Settings: S. cerevisiae deletion strains, growth OD

Measured: normalized growth

Cc1cc(=O)c2c(o1)-c1c(cc(O)c(O)c1C(=O)O)OC2
inactive: locus YBR021W, strain FUR4, hits give low values 0.96 | locus YBR229C, strain ROT2, hits give low values 0.996 | locus YCL029C, strain bik1, hits give low values 1.03 | locus YDL035C, strain GPR1, hits give low values 1 | locus YDL074C, strain BRE1, hits give low values 0.984 | locus YDL101C, strain DUN1, hits give low values 1 | locus YDL134C, strain PPH21, hits give low values 1 | locus YDL185W, strain tfp1, hits give low values 1.01 | locus YDL192W, strain arf1, hits give low values 1.01 | locus YDR101C, strain arx1, hits give low values 1.01 | locus YDR150W, strain NUM1, hits give low values 0.97 | locus YDR162C, strain NBP2, hits give low values 0.987 | locus YDR318W, strain mcm21, hits give low values 1.01 | locus YDR388W, hits give low values 1.01 | locus YDR502C, strain sam2, hits give low values 1.03 | locus YEL061C, strain CIN8, hits give low values 1 | locus YER110C, hits give low values 1.03 | locus YER155C, strain BEM2, hits give low values 1.01 | locus YER167W, strain BCK2, hits give low values 1.02 | locus YGL078C, strain dbp3, hits give low values 1.02 | locus YGL086W, strain mad1, hits give low values 1.02 | locus YGL248W, strain PDE1, hits give low values 0.996 | locus YGR078C, strain PAC10, hits give low values 0.991 | locus YGR135W, strain pre9, hits give low values 1.02 | locus YGR252W, strain gcn5, hits give low values 0.997 | locus YHR030C, strain SLT2, hits give low values 1.01 | locus YHR079C, strain IRE1 (second series), hits give low values 1.01 | locus YHR094C, strain hxt1, hits give low values 1.02 | locus YHR129C, strain ARP1, hits give low values 1.01 | locus YHR200W, strain rpn10, hits give low values 1.03 | locus YIL066C, strain RNR3, hits give low values 0.99 | locus YIL073C, strain SPO22, hits give low values 1.05 | locus YIL125W, strain kgd1, hits give low values 1.03 | locus YIR030C, strain dcg1, hits give low values 1.02 | locus YJL095W, strain BCK1, hits give low values 0.998 | locus YJL134W, strain LCB3, hits give low values 1.01 | locus YJL168C, strain set2, hits give low values 1.02 | locus YJL187C, strain SWE1 (second series), hits give low values 1.02 | locus YJR043C, strain POL32, hits give low values 0.997 | locus YKL009W, strain mrt4, hits give low values 1.03 | locus YKL068W, hits give low values 1.01 | locus YKL085W, strain MDH1 (second series), hits give low values 1.01 | locus YKL085W, strain MDH1, hits give low values 1.01 | locus YKR001C, strain vps1, hits give low values 1.02 | locus YLR039C, strain RIC1, hits give low values 0.973 | locus YLR058C, strain SHM2, hits give low values 1.01 | locus YLR102C, strain apc9, hits give low values 1.01 | locus YLR262C, strain YPT6, hits give low values 1.02 | locus YLR268W, strain sec22, hits give low values 1.02 | locus YLR330W, strain CHS5, hits give low values 0.991 | locus YLR342W, strain FKS1 (second series), hits give low values 0.966 | locus YLR371W, strain rom2, hits give low values 1.03 | locus YLR418C, strain cdc73, hits give low values 1.05 | locus YML016C, strain PPZ1, hits give low values 0.998 | locus YML032C, strain rad52, hits give low values 1.01 | locus YML124C, strain tub3, hits give low values 1.01 | locus YMR078C, strain ctf18, hits give low values 1.02 | locus YMR223W, strain ubp8, hits give low values 1.01 | locus YMR263W, strain SAP30, hits give low values 1 | locus YMR307W, strain GAS1, hits give low values 0.935 | locus YNL067W, strain RPL9B, hits give low values 0.987 | locus YNL153C, strain GIM3, hits give low values 1 | locus YNL233W, strain BNI4, hits give low values 1.02 | locus YNL250W, strain rad50, hits give low values 1.03 | locus YNL271C, strain bni1, hits give low values 1.02 | locus YNL298W, strain CLA4, hits give low values 1.03 | locus YNL307C, strain MCK1, hits give low values 1.02 | locus YNR052C, strain pop2, hits give low values 1.02 | locus YOL006C, strain TOP1, hits give low values 0.969 | locus YOL012C, strain htz1 0.545 | locus YOL147C, strain pex11, hits give low values 1.02 | locus YOR061W, strain CKA2, hits give low values 1.01 | locus YOR069W, strain VPS5, hits give low values 1 | locus YOR136W, strain idh2, hits give low values 1.03 | locus YOR144C, strain elg1, hits give low values 1.01 | locus YOR184W, strain ser1, hits give low values 1.03 | locus YOR316C, strain cot1, hits give low values 1.01 | locus YPL055C, strain LGE1, hits give low values 1.01 | locus YPR119W, strain clb2, hits give low values 1.01 | locus YPR141C, strain kar3, hits give low values 1.02 | locus YPR163C, strain tif3, hits give low values 1.01 | locus YPR167C, strain met16, hits give low values 1.03 | strain wtn01, hits give low values 1.02
